Luc counter = counter-screen: inhibitors of Kinase-Glo firefly luciferase; Q27757; Kinase-Glo luciferase, ATP luminescence, 8 min; Potency, µM (top dose mostly 38.3 µM), for the others: at the top dose activity change, negative = inhibition, actives largely listed as inhibitors; 0.28% of 200,000 active; AID 1379; note: % is set by controls: 0 for no effect and ±100 for the full control effect; nearly all actives have a fitted effect of over 60% in size
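Kinase-Glo luciferase light output from ATP and luciferin was measured with 10 uM ATP, within the enzyme's linear range. Buffer: 50 mM imidazole pH 7.2, 50 mM KCl, 7 mM MgCl2, 0.01% Tween 20, 0.05% BSA; luminescence read after 8 min at ambient temperature.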
SMN2 splice up = enhancers of SMN2 splice variant expression. Potency, µM (series often up to 46.1 µM), inactives show at the top dose activity change, positive = activation, actives largely listed as activators. 2.8% of 210,000 active. HEK293 SMN2-luciferase splicing reporter, luminescence, 30-36 h; note: % of control where 0% means no effect; nearly all actives have a fitted effect of over 55% in size
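HEK293 cells carry an SMN2 […]–luciferase reporter in which exon 7 inclusion puts luciferase in frame. Cells were plated 10-12 h before compound addition, then incubated 30-36 h at 37C. ONE-Glo luminescence was read; sodium butyrate at 4.5 mM final served as control.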
Rab9 promoter act = Rab9 promoter activation; Huh7 Rab9 promoter-luciferase reporter, luminescence, 24 h; Potency, µM (highest dose often 9.22 µM), for the others: at the top dose activation, negative = inhibition, most hits filed as activators; 2.8% of 320,000 active; note: % of control where 0% means no effect; nearly all actives have a fitted effect of over 60% in size
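Stable Rab9-luc Huh7, 1500 cells/well, 2 h settle; cmpd in DMSO, 24 h, 37 °C/5% CO2; luciferase reagent 10 min RT; luminescence.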
FLuc modulator = counter-screen for miR-21 project: firefly luciferase inhibitors or activators. P08659. purified FLuc, Km substrates, luminescence inhibition. Potency, µM (doses to about 57.5 µM), for the others: at the top dose activity change, negative = inhibition, most hits filed as inhibitors. 6.9% of 360,000 active. AID 588342;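 note: plate controls were vehicle for no effect and reference inhibitor for full effect; nearly all actives have a fitted effect of over 55% in size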
Target sequence (P08659 whole entry, looked up): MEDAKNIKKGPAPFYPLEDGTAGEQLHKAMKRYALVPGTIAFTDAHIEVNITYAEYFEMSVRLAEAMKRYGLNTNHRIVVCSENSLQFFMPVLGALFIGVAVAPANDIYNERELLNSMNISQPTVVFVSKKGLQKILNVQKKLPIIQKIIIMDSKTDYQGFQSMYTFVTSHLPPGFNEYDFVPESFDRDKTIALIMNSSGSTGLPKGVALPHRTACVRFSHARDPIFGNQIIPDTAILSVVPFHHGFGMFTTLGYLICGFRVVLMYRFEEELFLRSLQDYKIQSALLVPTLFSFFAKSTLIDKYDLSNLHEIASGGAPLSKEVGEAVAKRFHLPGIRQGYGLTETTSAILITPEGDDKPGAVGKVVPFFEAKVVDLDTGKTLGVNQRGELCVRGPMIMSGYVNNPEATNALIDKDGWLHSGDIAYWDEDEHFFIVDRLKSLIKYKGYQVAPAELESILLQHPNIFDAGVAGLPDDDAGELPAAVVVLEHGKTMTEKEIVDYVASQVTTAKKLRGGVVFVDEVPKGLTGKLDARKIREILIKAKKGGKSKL
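Purified P. pyralis luciferase, 10 nM final, with Km-level 10 uM D-luciferin and 10 uM ATP in 50 mM Tris acetate pH 7.5, 10 mM Mg acetate, 0.01% Tween-20, 0.05% BSA; 6-point qHTS titration about 60 µM downward; luminescence read.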
ELG1 genotox = induces genotoxicity in HEK293T cells with luciferase-tagged ELG1; 1.3% of 330,000 active; AID 504466; HEK293T ELG1-luciferase reporter, luminescence, 16 h; Potency, µM (doses to about 46 µM), without a hit: at the highest dose activity change, positive = activation, most hits filed as activators; note: % of control where 0% means no effect; nearly all actives have a fitted effect of over 60% in size
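16 hr compound incubation (37 °C, 5% CO2) of HEK293T cells carrying luciferase-tagged ELG1; luciferase then measured by ONE-Glo luminescence after 30 min at RT.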
NPC1 promoter act = activators of NPC1 promoter; Huh7 NPC1 promoter luciferase reporter, 24 h; 2.4% of 320,000 active; Potency, µM (series often up to 9.22 µM), inactives show at the top dose activation, actives largely listed as activators; AID 485313; note: % of control where 0% means no effect; nearly all actives have a fitted effect of over 60% in size
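Stably transfected Huh7 (NPC1 promoter→luciferase), 1500 cells/well in Opti-MEM + 10% FBS, 2 h settle, then compound 24 h at 37 °C. Luminescence after 10 min with Amplite reagent.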
Numbers without * were called inactive; u = inconclusive; x = no result shown; [ ] = dose if it differs, or a comment. Hits are enriched below; roughly 7.5% of the tested compounds scored in any of these assays. Calls come from the whole dose curve; as a rule, active = well fitted curve in the direction sought with a large enough effect; inconclusive = small, poorly fitted or top-dose-only effect, or another doubt; inactive = no such curve, though single readings can be large; an effect the other way counts as inactive or inconclusive. Potency is the fitted concentration of half-maximal effect.

SMILES	Luc counter	SMN2 splice up	Rab9 promoter act	FLuc modulator	ELG1 genotox	NPC1 promoter act
Cc1c(N=Cc2ccc(Cl)o2)c(=O)n(-c2ccccc2)n1C	-6%	7%	2%	-4%	1%	1%
O=C(NCCOc1ccccc1F)c1ccc2c(=O)n3c(nc2c1)CCC3	x	x	2.2µM*	6µM*	u	2.8µM*
CN=c1scc(-c2ccc([N+](=O)[O-])cc2)n1/N=C/c1ccco1	-5%	x	0.4µM*	u	u	u
O=C(/C=C/c1ccc(Cl)cc1Cl)OCC(=O)N1CCCC1	x	x	12%	15µM*	4%	-4%
COC(=O)c1sc(-c2ccc(Cl)cc2)cc1NC(=O)c1ccccc1C(=O)O	x	x	-1%	21µM*	0%	-1%
Cn1ccc(NC(=O)c2ccc(Cl)cc2)n1	x	x	19%	u	u	4%
O=C(OCC(=O)N1CCC(Cc2ccccc2)CC1)c1ccccc1F	x	x	2%	4.3µM*	3%	1%
Cc1csc2ncc(C(=O)Nc3ccon3)c(=O)n12	-2%	-4%	12%	-8%	5%	13%
O=C(COC(=O)c1c(F)cccc1Cl)NC1CCCCC1	x	x	u	15µM*	u	u
Cc1cc(Cl)ccc1OCC(=O)Nc1cccc(S(=O)(=O)N2CCCC2)c1	x	x	-3%	9.5µM*	-5%	-4%
O=C(O)c1ccccc1SCc1cn2cc(Br)ccc2n1	0%	u	u	9.5µM*	u	u
COc1ccc(/C=C/c2nnc(NC(=O)CSc3ccc(C)cc3)s2)cc1	x	x	30%	u	7%	u
Clc1ccc2oc(-c3ccccn3)nc2c1	u	16µM*	3.2µM*	-21%[2.3 µM]	u	2.5µM*
CCN=c1scc(-c2ccco2)n1/N=C/c1ccc(O)cc1	4%	u	u	6.7µM*	12µM*	u
COc1ccc(CNc2ccc3c(c2)ncn3C)cc1OC	x	x	15%	1%	9%	-14%
COc1c(O)ccc(/C=N\NC(=O)c2ccc3c(c2)OCO3)c1[N+](=O)[O-]	x	x	0%	15µM*	13%	4%
Cc1ccc(C(=O)Nc2ccc(O)c(C(=O)O)c2)o1	-5%	14%	-6%	u	-4%	-3%
CCOc1cc(/C=N/Nc2nc(Nc3ccccc3)nc(N3CCCCC3)n2)ccc1OCC(=O)O	2%	-3%	25%	1.1µM*	-2%	0%
O=C(Cc1ccccc1F)NCC1(N2CCOCC2)CCCCC1	x	x	-1%	4%	-4%	-1%
CSc1ccc(CC(=O)N2CCC(n3nccc3NC(=O)C3CC3)CC2)cc1	x	x	u	u	u	3.2µM*
O=C(Nc1sc2c(c1C(=O)O)CCCC2)c1cccs1	-2%	u	3%	17µM*	-8%	18%
Cc1c(Cl)cccc1Nc1nc(N)nc(CSc2ncccn2)n1	16%	8%	u	u	16µM*	23%
COc1ccc(-n2c(C)cc(C(=O)CSc3ccc(NC(C)=O)cc3)c2C)cc1	3%	-33%	19%	u	4%	28%
Cc1ccc(C(=O)/C=C/c2ccc(Br)cc2)o1	-6%	-5%	-2%	2.4µM*	10%	-4%
CCOC(=O)c1c(C)oc2nc(C)nc(N3CCN(c4cccc(C(F)(F)F)c4)CC3)c12	x	x	x	5%	x	x
SMILES	Luc counter	SMN2 splice up	Rab9 promoter act	FLuc modulator	ELG1 genotox	NPC1 promoter act
Cn1c(SCc2nc3ccccc3s2)nnc1-c1cccs1	-11%	-12%	6%	u	u	18%
O=C(NCCc1c[nH]c2ccccc12)c1cc(Cl)c2c(c1)OCO2	x	x	1.4µM*	24µM*	u	2.5µM*
COc1ccc(/C=C/C(=O)NC(=S)N2CCN(c3ccccn3)CC2)cc1	x	x	0%	13µM*	10%	6%
CCOc1cc(/C=C2\C(=O)N(c3ccc(C(N)=O)cc3)N=C2C)ccc1OC(=O)c1cccs1	-1%	-3%	6%	u	8%	-1%
O=C(NCCc1cccs1)c1ccc(Cl)cc1	x	x	0.32µM*	1.2µM*	u	0.35µM*
Cc1ccc2c(CC(=O)Nc3cc(C(F)(F)F)ccc3Cl)coc2c1C	x	16%	x	0%	x	x
COc1ccccc1CNC(=O)Cn1cc(Br)ccc1=O	x	x	18%	-4%	5%	8%
Cc1ccccc1C(=O)O/N=C(\N)c1cccc([N+](=O)[O-])c1	u	u	4.5µM*	0.6µM*	u	u
CN1N=C2c3ccccc3CCC2C1c1ccc(C(F)(F)F)cc1 (stereo not drawn)	x	x	24%	u	0%	26%
O=C(CSc1cccc2cccc(Cl)c12)NC1=NCCS1	5%	7%	-9%	u	0%	0%
Cc1ccc2nc(CCCc3nc4ccc(C)cc4[nH]3)[nH]c2c1	x	x	0%	u	-7%	1%
COc1ccc(NC(=O)C(=O)c2cn(CC(=O)N3CCCC3)c3ccccc23)c(OC)c1	x	x	u	4.8µM*	u	u
O=C(Nc1ccc2c(c1)OCCO2)c1cncc(Br)c1	-8%	10µM*	1.4µM*	4.8µM*	u	3.5µM*
Cc1ccc(NC(=O)COc2ccccc2C(N)=O)cc1S(=O)(=O)N1CCCCCC1	x	x	-26%	24µM*	-3%	-22%
COc1cccc(OCc2cc(C(=O)N3CCCC3c3ccccn3)no2)c1 (stereo not drawn)	x	x	2.8µM*	15µM*	u	2.2µM*
CCN(CC)S(=O)(=O)c1ccc(C)c(NC(=O)/C=C/c2cccs2)c1	-2%	-32%	-1%	u	-4%	0%
O=C1NC(Cc2ccc(O)cc2)c2nc3ccc(Cl)cc3c(=O)n2-c2ccc(Cl)cc21 (stereo not drawn)	x	x	x	x	0%	x
O=C(NCC1CCCO1)c1cc2ccccc2cc1O (stereo not drawn)	x	x	u	24µM*	15%	u
COc1ccccc1NC(=O)c1ccccc1NC(=O)c1cc(Cl)ccc1NC(=O)c1ccco1	0%	10%	3%	9%	1%	-1%
c1cncc(-c2noc(-c3ccc4ccccc4c3)n2)c1	x	x	0.28µM*	1.2µM*	2.1µM*	0.32µM*
COC(=O)c1ccc2c(c1)C(=O)/C(=C/c1ccc(C)cc1)O2	-3%	11µM*	u	u	15%	u
COc1ccc(N2C(=O)C(CC(=O)Nc3ccc(Cl)cc3)N(Cc3ccc4c(c3)OCO4)C2=O)cc1 (stereo not drawn)	x	-9%	x	-16%	x	x
